The list is not random: actives were taken first. Their share in the collection is about 5.4%.
rCAG RNA binder = molecules binding r(CAG) RNA repeats; r(CAG) RNA repeat, TO-PRO-1 dye displacement fluorescence; inhibition, % at 3 µM; 1.3% of 370,000 active;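 active = inhibition above the plate cutoff, the mean of all test compounds on that plate plus 3 SD, cut at about 35% in these data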;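 also: 0% = DMSO alone and 100% = 100 µM mitoxantrone as full dye displacement; higher means more dye released from RNA so lower well fluorescence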
aDG glyco act = increases alpha dystroglycan glycosylation; Pro5-aDG cells, alpha-DG glycosylation AlphaScreen (IIH6); 0% Pro5, 100% B10-LARGE cell signal; activation, % at 10 µM; 0.22% of 360,000 active; AID 624168;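 active = activation of at least 8% versus controls, or a plate z-score of at least 8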;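 also: Pro5 are CHO cells carrying HIG-tagged alpha-DG that lacks glycosylation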
A3A deaminase = blocks human APOBEC3A ssDNA deamination; P31941; recombinant A3A, FAM/TAMRA ssDNA deamination fluorescence; inhibition, % at 20 µM; 0.41% of 330,000 active;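 active = at least 40% inhibition at 20 µM here, with at most 30% in a related deaminase screen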;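 also: plate controls were A3A with DMSO for no effect and wells lacking A3A enzyme for full effect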
Target sequence (P31941 whole entry, looked up): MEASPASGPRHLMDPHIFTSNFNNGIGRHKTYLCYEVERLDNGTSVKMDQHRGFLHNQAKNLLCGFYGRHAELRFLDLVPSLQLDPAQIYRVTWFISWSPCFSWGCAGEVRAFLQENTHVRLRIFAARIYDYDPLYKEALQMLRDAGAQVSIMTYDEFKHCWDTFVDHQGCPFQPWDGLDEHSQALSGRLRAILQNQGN
A3G deaminase = APOBEC3G (human) deaminase inhibition. 0.28% of 330,000 active. inhibition, % at 20 µM. recombinant A3G, ssDNA deamination FAM/TAMRA fluorescence;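 active = inhibition of at least 40% at 20 µM, with no more than 30% in the related APOBEC3A deaminase screen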;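 also: plate controls were DMSO wells with A3G for no effect and wells lacking A3G enzyme for full effect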
Target sequence (Q9HC16 whole entry, looked up): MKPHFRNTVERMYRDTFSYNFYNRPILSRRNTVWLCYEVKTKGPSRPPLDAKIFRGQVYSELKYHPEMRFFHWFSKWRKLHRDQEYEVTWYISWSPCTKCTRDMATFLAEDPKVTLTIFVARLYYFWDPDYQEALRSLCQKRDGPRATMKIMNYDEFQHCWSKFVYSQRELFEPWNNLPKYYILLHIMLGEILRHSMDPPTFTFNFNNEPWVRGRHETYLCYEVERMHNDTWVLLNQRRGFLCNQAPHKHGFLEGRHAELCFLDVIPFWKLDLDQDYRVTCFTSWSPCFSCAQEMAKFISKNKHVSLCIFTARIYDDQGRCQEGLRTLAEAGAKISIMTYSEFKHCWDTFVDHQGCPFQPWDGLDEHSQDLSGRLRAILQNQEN
ALR inh = blocks human ALR sulfhydryl oxidase activity; AID 485317; P55789; purified ALR, DTT oxidation, H2O2 HRP-luminol luminescence; inhibition, % (concentration not given with the values); 3.8% of 290,000 active;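 active = mean replicate inhibition above about 79%, with every replicate also reaching it, limit read from the data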
PHOSPHO1 block = blocks human PHOSPHO1 phosphatase activity. Q8TCT1. recombinant PHOSPHO1, absorbance phosphatase assay. inhibition, % at 13.3 µM. 1.1% of 290,000 active. AID 1565; in the data active = inhibition above about 60%
* marks the source's active call; other numbers are inactive results; · = no result given.

SMILES | rCAG RNA binder | aDG glyco act | A3A deaminase | A3G deaminase | ALR inh | PHOSPHO1 block
COc1ccc(/C=N/NC(=O)c2ccc(CSc3nc(C)cc(C)n3)cc2)c(OC)c1OC | 0.3 | -0.1 | -2.1 | -6.5 | · | -6.9
COC(=O)c1[nH]c2ccc(C)cc2c1NC(=O)CN1CCN(c2ccc(F)cc2)CC1 | 3.7 | 1.8 | -2.2 | -1.7 | 2.8 | 31.8
CC(C)c1ccc(/C=C/C(=O)NC(=S)Nc2ccc(CN3CCOCC3)cc2)cc1 | -1.2 | 0.8 | 1.4 | 0.3 | 47.7 | -5.1
CC(C)c1cc(=O)oc2c3c4c(cc12)CCCN4CCC3 | 0.6 | 0.4 | 2.3 | 0.3 | -11.0 | 89.7*
COc1cccc(-c2nnc(SCC(=O)OC(C)C)n2Cc2ccco2)c1 | -2.6 | 0.3 | -1.5 | 10.2 | -2.1 | 72.5*
COc1ccc(Nc2cc(C(=O)NCCCN3CCN(C)CC3)c3ccccc3n2)c(OC)c1 | -5.4 | -0.1 | -0.2 | 1.2 | 80.6* | 67.3*
C=CC[C@]12C[C@@]3(O[C@H](C4CCCCC4)N=C3C[C@H](c3ccc(OC)cc3)[C@H]1C)N(Cc1ccncc1)C2=O | 1.4 | · | · | · | · | ·
CC[n+]1c(/C=C2\C=C(C)CC(C)C2)sc2ccccc21 (configuration not stated) | · | 0.5 | 9.9 | 28.4 | -5.1 | 102.3*
O=C(c1ccccc1NS(=O)(=O)c1ccc([N+](=O)[O-])cc1[N+](=O)[O-])N1O[C@@H]2C=C[C@H]1C2 | 35.1* | 0.1 | 6.4 | 7.9 | · | ·
O=S(=O)(c1cccc(-c2cn3cccnc3n2)c1)N1CCCCCC1 | 9.0 | -0.4 | 0.7 | -7.5 | -3.0 | 59.3
Cc1ccc(-n2c(Cc3ccccc3)n[nH]c2=S)cc1 | 1.6 | 0.0 | 1.3 | 33.9 | 91.5* | 101.4*
OC(CN1CCCCCC1)CN(c1ccccc1)c1ccccc1 (configuration not stated) | 2.9 | 0.3 | -4.5 | 1.5 | 99.0* | 14.1
CCCCCCCCS(=O)c1sc2nc3c(cc2c1N)CCCC3 (configuration not stated) | 18.5 | 0.0 | -0.2 | -2.9 | 15.9 | ·
C=CCn1c(-c2c[nH]c3ccccc23)n[nH]c1=S | 3.5 | 0.5 | -8.2 | 19.1 | 27.6 | 101.1*
Cc1ccc(NCc2nnc(SCC(=O)N3CCCCC3)n2CC2CCCO2)c(C)c1 (configuration not stated) | -8.1 | 0.1 | -1.0 | -0.7 | 92.1* | ·
Cc1ccc(CNC(=O)c2cc3c(-c4ccc(Cl)cc4)nn(C)c3s2)o1 | 13.5 | 0.1 | -2.2 | -4.5 | 80.2* | 2.7
CCOc1cccc(/C=N/NC(=O)c2cc(C3CC3)[nH]n2)c1O | -3.1 | 2.0 | -3.0 | -2.3 | 97.6* | 19.9
CC(=O)Nc1nc(-c2ccc3c(c2)CC(C)N3C(=O)C2CC2)c(C)s1 (configuration not stated) | 7.5 | 0.1 | -1.7 | -4.5 | 98.7* | 31.9
Cc1ccc(OCc2nnc(SCC(=O)c3ccc(-c4ccccc4)cc3)n2Cc2ccco2)cc1 | 15.7 | · | · | · | · | ·
COC(=O)[C@@H](N)Cc1ccc(O)c(O)c1 | -1.2 | -0.1 | 0.2 | 1.9 | 97.6* | ·
CCn1c(=O)cc(SCC(=O)NCCCN2CCN(c3ccc(F)cc3)CC2)c2ccccc21 | -7.5 | 0.5 | 2.6 | 0.8 | 96.0* | 11.0
O=[N+]([O-])/C(Cl)=C(/NCCO)C(Cl)=C(Cl)Cl | 0.7 | 0.1 | · | · | · | ·
Nn1c(SCC(=O)Nc2ccc(S(=O)(=O)Nc3nccs3)cc2)nnc1-c1ccco1 | 10.3 | · | · | · | · | ·
COCCNC(=O)c1cc2c(-c3ccc(Cl)cc3)nn(C)c2s1 | 3.7 | 0.1 | -2.4 | -5.4 | 92.1* | -21.0
O=S(=O)(Nc1cc(Sc2cccc3cccnc23)c(O)c2ccccc12)c1ccccc1 | -4.8 | · | · | · | · | 60.3*
SMILES | rCAG RNA binder | aDG glyco act | A3A deaminase | A3G deaminase | ALR inh | PHOSPHO1 block
COc1ccc(-c2nc(CS(=O)CC(=O)NCCCN3CCCC(C)C3)c(C)o2)cc1OC (configuration not stated) | -4.2 | 0.2 | -2.6 | -3.9 | 98.7* | 58.3
O=C(NCc1ccccc1Cl)C1CCCN(c2ncccn2)C1 (configuration not stated) | 1.7 | · | · | · | · | ·
C=CCn1c(SCCN2CCOCC2)nc2c1c(=O)[nH]c(=O)n2C | -1.9 | 0.0 | -2.6 | -5.5 | · | 32.6
CCOC(=O)C1(C)C=C(Nc2ccc(O)cc2)C(=O)N1c1ccc(O)cc1 (configuration not stated) | 10.2 | 0.1 | -1.9 | -1.5 | 99.6* | -2.2
Cc1cccc(C)c1NC(=O)CSc1ncnc2nc[nH]c12 | -1.1 | 0.1 | 3.3 | -4.0 | -2.2 | 17.6
CCCNC(=O)CSC1=N/C(=C/c2ccc(F)cc2)C(=O)N1CC | -3.9 | 0.1 | -2.0 | -6.8 | 97.1* | -12.2
Cn1c(CCC(=O)Nc2ccc(S(C)(=O)=O)cc2)nc2cc(S(=O)(=O)N3CCOCC3)ccc21 | 10.6 | 0.0 | · | · | · | ·
C=CCn1c(-c2cccn(Cc3ccc(Cl)cc3)c2=O)n[nH]c1=S | 6.5 | -0.1 | -4.2 | 26.1 | 12.6 | 99.1*
COCCCN1C(=O)[C@H](CC(=O)NCCC(C)C)[C@]2(C(=O)OC)CCCCC=C12 | 0.1 | · | · | · | · | ·
OC(CN1CCCCC1)CN(c1ccccc1)c1ccccc1 (configuration not stated) | -3.9 | 0.2 | -2.0 | -2.7 | 98.3* | 14.8
COc1ccccc1C(=O)n1ccc2ccc(-c3ccc4ccn(Cc5ccc(C#N)cc5)c4c3)cc21 | 16.1 | · | · | · | · | ·
Oc1c(CN2CCOCC2)cc(CN2CCOCC2)c(O)c1O | 11.0 | 0.0 | · | · | · | ·
CCC(NC(=O)c1ccc2c(c1)c(C)c(C)n2Cc1ccc(-c2ccccc2C#N)cc1)c1ccccc1 (configuration not stated) | 16.7 | · | · | · | · | ·
Nc1[nH]c2cc(Cl)ccc2c1C(=O)N1CCOCC1 | 4.3 | · | · | · | · | ·
CCCCCCCCN1C(=O)[C@@H](CC(=O)NCc2ccc(C)o2)C[C@@]2(C(=O)OC)C1=C[C@H](C1CCCC1)O[C@@H]2C | 6.5 | · | · | · | · | ·
COc1ccc(N2C(=O)c3n[nH]c(C(C)C)c3C2c2ccc(F)cc2)cc1 (configuration not stated) | 0.5 | · | · | · | · | ·
Cc1cc(C(=O)O[C@H]2CCC[C@]3(C(=O)N(Cc4ccccc4)c4ccccc43)[C@H]2NC(=O)CCc2ccccc2)no1 | 1.1 | · | · | · | · | ·
Cc1ccc(C(=O)NCC(=O)N2CCC(Cc3ccccc3)CC2)cc1 | -6.5 | -0.1 | 1.8 | 9.3 | -1.7 | 62.6*
CC(=O)c1[nH]c(C)c(C(=O)N2CCCC(Nc3ccc(C(C)C)cc3)C2)c1C (configuration not stated) | -8.5 | -0.1 | -2.1 | -7.1 | · | ·
Cc1cc(=O)[nH]c(N=N/C(=N/Nc2ccc(O)cc2)c2ccccc2)n1 | 9.3 | -0.4 | 2.8 | 5.1 | -4.0 | 92.1*
O=C1NC2(CCCCC2)OC12CCCCC2 | 3.9 | 0.0 | · | · | · | ·
CCC1(c2ccccc2)NC(=S)N(c2ccc(C)cc2)N1 (configuration not stated) | 3.2 | 0.0 | -8.7 | 3.3 | 93.7* | 1.7
CCOC(=O)c1sc(N2C(=O)C(O)=C(C(=O)c3ccco3)C2c2ccco2)nc1C (configuration not stated) | 31.0 | 0.3 | · | · | · | 28.0
c1ccc2[nH]c(SCc3cn4cccnc4n3)nc2c1 | -2.4 | -0.4 | 30.3 | -11.6 | 99.2* | -26.9
COc1cc(C(=O)Nc2ccc(N(C)C)cc2)cc(OC)c1OC | -3.2 | -0.1 | -1.6 | -4.0 | 99.4* | 29.3
CCOC(=O)c1ccc2[nH]c3ccccc3c2c1 | 9.1 | 0.0 | -0.2 | -6.8 | -0.2 | 23.6
CCCC1CC(C)(C(=O)CSc2n[nH]c(-c3ccccc3)n2)OC1=O (configuration not stated) | 11.9 | -0.3 | -2.8 | -14.4 | 7.5 | 60.4*

From PubChem BioAssay
